Reference: PubChem BioAssay AID651812 (National Center for Advancing Translational Sciences (NCATS), 2012)
Among all 2,100 compounds or so, about 650 (31%) were called active. Not shown: some 16% with an inconclusive outcome. Calls follow the shape of the dose curve; as a rule, active = well fitted inhibition curve with a large enough effect; inconclusive = small, poorly fitted or top-dose-only effect; inactive = flat fitted curve, though single readings scatter. This is one part of the list. Entries that show only a call come without a potency.

experiment: qHTS for inhibitors of Vif-A3G interactions: Cherry picks; conditions: HeLa A3G-eYFP + Vif (tagged APOBEC3G with the HIV-1 protein that degrades it), 24 h; Potency: eYFP fluorescence increase; series mostly up to 36.9 µM; also: nearly all actives have a fitted effect of over 80% in size
Outline: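 Cherry-picked compounds tested at several concentrations on A3G-eYFP/Vif HeLa cells for 24 hours; loss of Vif-driven degradation read as eYFP fluorescence by cytometric plate imaging, 488 nm excitation, 500-530 nm emission.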
Potency is read from the fitted curve at half-maximal effect.

SMILES | Potency
CCc1ccc(C(=O)NC(=S)Nc2ccc(N3CCOCC3)cc2)cc1 | inactive
Cc1ccc2[nH]cc(/C=C/c3cc[n+](C)cc3)c2c1 | 4.44 µM (active)
COc1cc2c(cc1OC)CN(C(=O)/C=C/c1cccs1)CC2 | inactive
COc1ccc2cc(C(=O)C3CCCN(Cc4ccccn4)C3)ccc2c1 (stereo unspecified) | inactive
NC(=S)N/N=C\c1ccc(-c2cccc(Cl)c2Cl)o1 | inactive
CN1CCN(c2ccc([N+](=O)[O-])cc2C(=O)c2ccc(Br)cc2)CC1 | inactive
CC(C)CCNC(=O)c1ccc2c(c1)NC(=O)C(CS(=O)(=O)Cc1cccc(Br)c1)N2 (stereo unspecified) | inactive
Cc1ccc2nsnc2c1NC(=O)c1ccc(-c2cc(Cl)ccc2Cl)o1 | 15.8 µM (active)
Cc1ccc(NC(=O)C(=Cc2ccc(C(=O)O)cc2)C(=O)Nc2ccc(C)cc2C)c(C)c1 | inactive
C/C(=N\Nc1nc(C)cc(-c2ccccc2)n1)c1ccc(F)cc1 | inactive
CCC(=O)Nc1nc2ccc(NC(=O)c3cc(OC)c(OC)c(OC)c3)cc2s1 | inactive
CN(CC(=O)Nc1ccc(Cl)c(C(F)(F)F)c1)C(=O)c1ccc(S(=O)(=O)N2CCOCC2)cc1 | inactive
CC(=O)c1cc(NC(=O)c2ccc(C)cc2)c(=O)oc1/C=C/N(C)C | 16.4 µM (active)
Oc1ccc(-c2nc(-c3ccc(O)c(O)c3)cs2)cc1 | inactive
CC(=O)Nc1cccc(-c2ccnc3c2CC(C(=O)NCc2ccco2)O3)c1 (stereo unspecified) | inactive
COc1ccccc1Nc1c2c(nc3ccc(NC(=O)c4ccc(N(C)C)cc4)cc13)CCCC2 | inactive
CN1/C(=C/C=C(C#N)C#N)C(C)(C)c2ccccc21 | 18.4 µM (active)
N#CC(=Cc1ccccn1)c1nc(-c2ccc(Cl)cc2)cs1 | 6.27 µM (active)
CCOC(=O)c1c(-c2ccc(OC)cc2)csc1/N=C/C1C(=O)CCCC1=O | inactive
COc1ccc(N2CC(C(=O)N/N=C/c3ccc(C)cc3)CC2=O)cc1 (stereo unspecified) | inactive
Cc1cccc(-c2noc(-c3ccc(NCc4ccco4)c([N+](=O)[O-])c3)n2)c1 | 16.4 µM (active)
CCCOc1ccccc1C1CC(=O)Nc2cc3c(cc21)OCO3 (stereo unspecified) | inactive
COc1ccc(C)cc1NCc1cc(=O)oc2cc(-c3ccccc3)c(O)cc12 | inactive
CCN(CC)CCCNc1ccc2ncn3c4ccc(O)cc4c(=O)c1c23 | 18.4 µM (active)
COC(=O)c1nnn(-c2nonc2N)c1CN1CCc2ccccc21 | inactive
Cc1ccc2nc(C)c(C(=O)NN=C3CCCCCC3)n2c1 | inactive
